# Source: PubChem BioAssay
# Pf growth 48h – inhibits P. falciparum growth in the first generation, 48 h | Potency, µM (series often up to 28.7 µM), for the others: at the top dose activity change, negative = inhibition, hits mostly inhibitors | P. falciparum luciferase growth in erythrocytes, 48 h | AID 504832 | 310,000 compounds, 5.9% hits; further: potency means the concentration at half of the fitted maximal effect; on the % scale 0 is the no-effect control and ±100 the full control effect
#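 Luciferase-expressing P. falciparum in infected erythrocytes (2% hematocrit, 0.1% parasitemia final) in RPMI 1640/0.5% Albumax were exposed to compound for 48 hours at 37 C, 5% CO2; growth read as luminescence.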
# Pf growth 96h – inhibits malaria parasite growth, 96 h; P. falciparum luciferase reporter growth, 96 h; Potency, µM (top dose mostly 28.7 µM), without a hit: at the highest dose activity change, negative = inhibition, hits mostly inhibitors; 320,000 compounds, 6.9% hits; AID 504834; further: potency means the concentration at half of the fitted maximal effect; on the % scale 0 is the no-effect control and ±100 the full control effect
#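 Readout is luminescence from an integrated firefly luciferase in P. falciparum. Red cells, 2% hematocrit and 0.05% parasitemia final, were cultured with compound through two parasite generations (96 hours) at 37 C, 5% CO2.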
# Shiga toxin inh – Shiga toxin inhibition | Vero cells, Shiga toxin protein synthesis inhibition reporter | inhibition, % at 38.7 µM | 290,000 compounds, 9.2% hits; in the data active means inhibition mostly above about 28%, no sharp cut-off; inactive means mostly below about 43%; further: 0% is about no effect
# LmPK inh – inhibitors of Leishmania mexicana pyruvate kinase; Potency, µM (series often up to 57.5 µM), inactives show at the highest dose activity change, negative = inhibition, actives largely listed as inhibitors; purified LmPK, Kinase-Glo ATP luminescence, 1 h; AID 1721; 290,000 compounds, 0.37% hits; further: potency means the concentration at half of the fitted maximal effect; on the % scale 0 is the no-effect control and ±100 the full control effect
# Target sequence (Q27686 whole entry, looked up): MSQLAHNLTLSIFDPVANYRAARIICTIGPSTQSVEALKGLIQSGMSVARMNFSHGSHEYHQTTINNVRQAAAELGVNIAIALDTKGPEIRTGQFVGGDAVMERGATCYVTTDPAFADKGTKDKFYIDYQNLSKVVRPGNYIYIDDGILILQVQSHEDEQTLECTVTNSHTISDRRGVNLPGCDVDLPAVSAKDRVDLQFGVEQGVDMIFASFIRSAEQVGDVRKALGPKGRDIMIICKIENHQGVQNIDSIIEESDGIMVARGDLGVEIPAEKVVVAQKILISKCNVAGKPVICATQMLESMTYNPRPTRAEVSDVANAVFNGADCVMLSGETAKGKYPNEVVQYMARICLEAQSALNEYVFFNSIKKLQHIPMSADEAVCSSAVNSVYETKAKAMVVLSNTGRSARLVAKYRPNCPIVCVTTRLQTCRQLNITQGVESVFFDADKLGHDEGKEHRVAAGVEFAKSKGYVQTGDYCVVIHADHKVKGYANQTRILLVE
#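 Purified LmPK (0.1 nM) converted ADP (0.1 mM) to ATP with PEP (0.5 mM) in imidazole buffer pH 7.2 with KCl and MgCl2, 1 h at room temperature. ATP was read by Kinase-Glo luminescence; data normalized to uninhibited and no-enzyme controls.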
# Cycloheximide cs – affects cycloheximide protein synthesis inhibition readout, counter-screen | max response, % | cell reporter, cycloheximide protein synthesis inhibition counterscreen | 300,000 compounds, 12% hits | AID 2314; in the data active means max response mostly above about 13%, no sharp cut-off; inactive means mostly below about 14%; further: read at 38.3 µM for the half of the compounds with a filed dose; 0% is about no effect
# An asterisk follows results filed as active; ? = inconclusive; · = no result shown; + = active, no number; [ ] = another dose, or the depositor's remark. Most compounds without a hit are left out; they make up all but 22% or so of the library. Unless noted, the call rests on the fitted dose curve; in most records, active means well fitted inhibition curve with a large enough effect; inconclusive means small, poorly fitted or top-dose-only effect, or another doubt; inactive means no such curve, though single readings can be large or run the other way.
SMILES,Pf growth 48h,Pf growth 96h,Shiga toxin inh,LmPK inh,Cycloheximide cs
CCn1c(SCC(=O)N2CCc3ccccc32)nnc1-c1ccncc1,4%,58%,-14,-3%,-3
CCn1c(SCC(=O)c2cc(C)n(CC3CCCO3)c2C)nc2ccccc21 (stereo not given),?,-16%,35,6%,37*
Cn1ccsc1=NC(=O)c1ccc(S(C)(=O)=O)c([N+](=O)[O-])c1,42%,15%,36*,0%,43*
N#Cc1c(N)n(CCOC(=O)c2cccc([N+](=O)[O-])c2)c2nc3ccccc3nc12,?,8.3µM*,2,-1%,2
NC(=O)[C@H]1CC2(CC(c3cccc(NC(=O)CC(c4ccccc4)c4ccccc4)c3)=NO2)CN1C(=O)c1ccccc1C(=O)c1ccccc1 (stereo not given in full),9.3µM*,8.3µM*,15,-3%,-6
CC(=O)Oc1ccccc1N1C(=O)c2ccc(C(=O)O)cc2C1=O,11%,4%,15,-1%,2
COc1ccc(/C(O)=C2/C(=O)C(=O)N(CCN3CCOCC3)C2c2ccccn2)cc1 (stereo not given),40%,?,54*,6%,33*
Cc1cc2c(SCC(=O)NCC3CCCO3)ncnc2s1 (stereo not given),-2%,-13%,-3,1%,8
O=c1c2c(-c3cccs3)csc2ncn1-c1ccc(Br)cc1,?,?,16,0%,1
CC(C)(C)c1ccc(C(=O)N/N=C/c2ccccn2)cc1,?,-29%,85*,0%,45*
CN1C(=O)C2C(c3ccc(N(C)C)cc3)=NN(Cc3ccccc3)C2C1=O (stereo not given),15%,97%,1,12%,-1
O=C(O)c1ccc(S(=O)(=O)c2ccc3c(c2)C(=O)N(c2ccccc2[N+](=O)[O-])C3=O)cc1,6%,13µM*,-33,-9%,-1
CC(C)Oc1ccc(C(=O)Nc2ccc(N(C)C)cc2)cc1,152%,198%,90*,4%,25*
OCc1ccccc1O,-8%,?,·,·,·
Cc1ccc(NC(=O)CSc2nnc(N)s2)cc1S(=O)(=O)N1CCCCC1,?,?,-2,9%,-2
COc1ccc(OC)c(NC(=O)C2CCCN(S(C)(=O)=O)C2)c1 (stereo not given),13%,?,-6,1%,1
Cc1cc(/C=N/n2cnnc2)c(C)n1-c1ccc(OCc2ccc(F)cc2)cc1,-6%,?,27,4%,20*
COc1ccc(NC(=O)COC(=O)c2c(F)cccc2Cl)cc1OC,128%,175%,76*,2%,41*
C=CCc1cccc2cc(C(=O)Nc3ccc(S(=O)(=O)Nc4nnc(CC)s4)cc3)c(=O)oc12,3%,0%,-9,2%,-4
NS(=O)(=O)c1ccc(NC(=O)c2ccc3c(c2)OCO3)cc1,9%,-11%,-5,6%,-2
COc1ccc(C)cc1NC(=O)CN1CCN(CC(=O)Nc2ccccc2F)CC1,-3%,-19%,-7,3%,-2
O=C(/C=C\c1ccc2c(c1)OCO2)Nc1c2c(nn1-c1ccc(Cl)cc1)CSC2,?,10µM*,-20,1%,-4
COc1ccc(NC(=O)C2CCCN2S(=O)(=O)c2ccc3c(c2)CC(C)N3C(C)=O)cc1OC (stereo not given),?,-19%,-9,-4%,-1
COCCCNC(=O)C1CCN(C(=O)c2oc3cc4sc(N(C)C)nc4cc3c2C)CC1,10%,?,60*,-5%,36*
CC(C)N1CCN(Cc2cn[nH]c2C2CCCCC2)CC1CCO (stereo not given),0%,-1%,18,5%,-2
SMILES,Pf growth 48h,Pf growth 96h,Shiga toxin inh,LmPK inh,Cycloheximide cs
CCSc1nnc(-c2cccc(S(=O)(=O)N(CC)CC)c2)n1Cc1ccccc1,15µM*,17%,-21,-1%,-1
COc1cc(/C=C/C(=O)OCC(=O)N2CCc3ccccc3C2)ccc1O,49%,0%,7,0%,-2
COc1cccc(N2CCN(c3ncnc4c3[nH]c3ccc(F)cc34)CC2C)c1 (stereo not given),?,138%,-27,1%,-8
C/C(=N/NC(=O)c1ccoc1C)c1ccc(N2CCOCC2)cc1,67%,13%,115*,0%,62*
CN(Cc1cn(-c2ccccc2)nc1-c1cc2ccccc2o1)C(=O)CCC(=O)O,8%,-11%,24,3%,11
Cc1cccc(C(=O)Nc2ccc(C(=O)N/N=C/c3ccc4c(c3)OCO4)cc2)c1,?,2%,-4,-5%,-6
Cc1nonc1OCCN1CCN(c2ccc([N+](=O)[O-])cc2)CC1,?,?,19,4%,20*
COc1cc(OC)c(OC)cc1/C=N/N(C)c1ccccc1,·,-98%,33,4%,17
COc1ccc(NC(=O)COc2cccc(C(F)(F)F)c2)cn1,?,0%,·,·,·
CC1CCCCC1NC(=O)C1CCCN(S(=O)(=O)c2ccc(-n3cnnn3)cc2)C1 (stereo not given),-8%,?,-14,-5%,-4
O=c1cc(CN2CCN(Cc3ccc(F)cc3)C(CCO)C2)[nH]c2ccccc12 (stereo not given),-2%,?,·,0%,-2
CNC(=O)/C(=C\c1ccc([N+](=O)[O-])cc1)NC(C)=O,31%,?,-1,4%,15
Cc1cccc(-n2ccnc2CN2CCC(CO)(Cc3ccccc3)CC2)c1,?,-21%,-34,3%,-2
COc1cc(-c2nc(CCNC(=O)c3ccco3)cs2)cc(OC)c1OC,?,10µM*,9,6%,1
CC(=O)n1cc([C@H]2C=C(C(=O)N3CCN(Cc4ccccc4)CC3)O[C@@H](OCCCCO)C2)c2ccccc21,?,5.2µM*,14,-4%,0
CC(C)(C)c1ccc(NC(=O)c2c(F)cccc2Cl)cc1,?,9.3µM*,55*,3%,31*
O=C(COc1ccc(F)cc1)NC1CC1,-7%,?,-13,-2%,-1
COc1ccc(N2CCN(S(=O)(=O)CCNC(=O)C3CC3)CC2)cc1,-14%,-2%,·,·,·
CCOC(=O)C1CCN(C(=O)c2ccc3nc(-c4ccc(OC)cc4)c(-c4ccc(OC)cc4)nc3c2)CC1,8.3µM*,8%,-13,0%,-3
S=C(Nc1ccc(Cl)cc1)c1nc2ccccc2s1,69%,-16%,35,-6%,34*
O=C(/C=C/c1ccc(Cl)c(Cl)c1)NCc1ccco1,-27%,1.9µM*,+,0%,11
Cc1ccc(NNC(=O)C(=O)N2CCCCC2)cc1,17%,0%,-10,-10%,1
COc1ccc(NC(=O)c2ocnc2C)cc1OC,35%,40%,11,-12%,12
COc1ccc(OCCSc2ncnc3nc[nH]c23)cc1,·,?,36,1%,37*
COc1ccc(NC(=O)CCCn2cnc3ccccc3c2=O)cc1,-4%[0.00184 µM],0%,5,-1%,0
CN1CCN(C(=O)CN2C(=O)COc3ccc(S(=O)(=O)N4CCOCC4)cc32)CC1,-1%,5.2µM*,-3,9%,-5
